For 35 compounds, inhibition results are on record in PubChem BioAssay.

Structures are written as SMILES. The list shows a part of the results. Unmarked numbers belong to inactive results. Calls of active or inactive are those of the source.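 How the source made its calls, unless noted: active means mean inhibition above a cutoff equal to the average over all tested compounds plus one standard deviation (cut at about 70% in these data); inactive means the rest.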

The target in one test is Photoreceptor-specific nuclear receptor (Homo sapiens) (UniProt Q9Y5X4). In words: NR2E3 agonist confirmation in cells, cell-based, luminescence, CHO-S two-hybrid (AID 624378;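 active means average inhibition above a cutoff equal to the mean inhibition of all tested compounds plus one SD, cut at about 70% in these data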;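 further: 0% = DMSO in NR2E3 cells and 100% = DMSO in cells lacking NR2E3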). As to conditions: CHO-S mammalian two-hybrid NR2E3-NCOR, luciferase luminescence; at 3.98 µM; hits give high values.
Photoreceptor-specific nuclear receptor (Homo sapiens), sequence (Q9Y5X4 whole entry, looked up): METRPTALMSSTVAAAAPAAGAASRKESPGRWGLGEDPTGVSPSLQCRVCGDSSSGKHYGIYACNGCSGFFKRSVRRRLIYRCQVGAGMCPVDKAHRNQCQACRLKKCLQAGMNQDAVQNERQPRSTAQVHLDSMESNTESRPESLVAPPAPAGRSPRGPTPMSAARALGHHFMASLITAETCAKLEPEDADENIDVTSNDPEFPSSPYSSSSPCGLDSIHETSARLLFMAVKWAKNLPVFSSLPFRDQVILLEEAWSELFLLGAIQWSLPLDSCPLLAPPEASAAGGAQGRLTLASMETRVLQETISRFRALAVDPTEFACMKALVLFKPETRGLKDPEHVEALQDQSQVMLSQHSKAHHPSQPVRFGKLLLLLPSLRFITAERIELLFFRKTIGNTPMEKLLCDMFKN
For `CSc1ncccc1C(=O)Nc1nc2ccc(F)cc2s1`, the inhibition was 68.5%.

`c1ccc(C(=NNc2nc3ccccc3s2)c2ccccn2)cc1`: the inhibition was 22.6%.

On to `CC(=O)c1c(C)[nH]c(C(=O)COC(=O)c2cccc(S(=O)(=O)N(C)c3ccccc3)c2)c1C`, for which the inhibition is 23.8%.

`Cc1csc(NC(=S)Nc2cccc(Cl)c2)n1`: the inhibition is -131%.

For the compound `Cc1cccc(N2CCN(C(=O)c3cccc(S(=O)(=O)N4CCc5ccccc5C4)c3)CC2C)c1` (stereo not given), the inhibition is 52%.

For `O=C(Nc1nnc(-c2ccccc2)o1)c1cc(-c2cccs2)nc2ccccc12`, the inhibition was 98.3% (active).

In the case of `Cc1nc2c(OCc3cccc(Cl)c3)cccn2c1N(C)CC1CC1`, the inhibition was 1.83%.

For `COC(=O)c1ccc(NC(=O)c2ccccc2NS(=O)(=O)c2ccccc2)cc1`, the inhibition is 77.4% (active).

For the compound `CCOC(=O)CC1(NC(=O)c2cc(COc3cncc(Cl)c3)on2)CCCCC1`, the inhibition is 20.2%.

`O=C(NC1=CC(=O)c2ccccc2C1=O)c1ccccc1`: the inhibition is 6.41%.

Tested on in a further test: not listed separately
In words: GAL4-VP16 reporter modulators, confirmation, counter-screen for NR2E3 agonist project, cell-based, luminescence, CHO-S, high throughput (AID 624379).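 Further: luciferase from a UAS reporter driven by GAL4-VP16 transactivation; 0% = DMSO with VP16-transfected cells and 100% = DMSO with cells lacking VP16; higher means less reporter light so more repression of VP16 activity.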 As to conditions: CHO-S GAL4-VP16 luciferase reporter, at 3.98 µM, hits give high values.
For `CCC(C)C(N=C1NS(=O)(=O)c2ccccc21)C(=O)N1CCC(C)CC1` (stereo not given), the inhibition is -4.13%.

As to `O=C1/C(=C\c2ccc([N+](=O)[O-])cc2)CS(=O)(=O)C/C1=C/c1ccc([N+](=O)[O-])cc1`, the inhibition was 53.2%.

On to `CCCNc1ncnc2sc(C)c(C)c12`, for which the inhibition is 29.6%.

Take `CCCC1CCC(=NNC(=S)NCCc2ccccc2)CC1` (stereo not given): the inhibition is -1.56%.

`CN(C)C(=S)N=c1ssc(=S)n1Cc1ccco1`: the inhibition was -46.1%.

Take `COc1ccc(S(=O)(=O)NCCCCOc2ccc(Cl)cc2)cc1`: the inhibition is 86.5% (active).

Consider `Oc1ccc(Br)cc1/C=N/Nc1ccccn1`, for which the inhibition is 61%.

With `c1ccc(C2c3[nH]c4ccccc4c3CCN2Cc2cccn2-c2cccnc2)nc1` (stereo not given), the inhibition was -5.76%.

Consider `Cc1ccc(NS(=O)(=O)c2ccc(-c3coc(C)n3)cc2)c(C)c1`, for which the inhibition was 46.7%.

As to `Cc1cccc(NC(=O)c2ccc(COc3ccccc3[N+](=O)[O-])o2)n1`, the inhibition is 26.1%.

In the case of `CCOc1ccc(S(=O)(=O)N2CCCCCC2)c2ccccc12`, the inhibition is -4.92%.

In the case of `Cc1cc2nc(-c3ccc(Cl)cc3)c(Cc3cccc(F)c3)n2c(C)c1Br`, the inhibition was -25.9%.

Turning to `Cc1[nH]n(-c2cccc(Cl)c2)c(=O)c1-c1ccc(Cl)cc1`, the inhibition was 71.3% (active).

`OC(c1ccc(Cl)cc1)c1ncc(-c2ccc(Cl)cc2)[nH]1` (stereo not given): the inhibition was 58.9%.

Regarding `O=S(=O)(c1cccc(Cn2nnc(-c3ccc(F)cc3)n2)c1)N1CCOCC1`, the inhibition is 39.4%.

As to `O=C(c1ccc(N2CCCC2=O)cc1)N1CCN(c2ccc(C(F)(F)F)cc2[N+](=O)[O-])CC1`, the inhibition is 74.9% (active).

For `Clc1ccc(-n2nnnc2-c2cnc(-c3ccccn3)nc2-c2cccs2)cc1`, the inhibition was -8.49%.

With `COc1cccc(CNS(=O)(=O)c2ccc3c(c2)CC(C)N3C(=O)C2CCC2)c1` (stereo not given), the inhibition was 58.5%.

`CCC1(C)Cc2c(sc3[nH]c(=S)n(Cc4ccccc4)c(=O)c23)CO1` (stereo not given): the inhibition was 34.4%.

On to `CN(Cc1cn(Cc2ccc(C(F)(F)F)cc2)nn1)C1CN(Cc2cn(Cc3ccc(C(F)(F)F)cc3)nn2)S(=O)(=O)C1` (stereo not given), for which the inhibition is 63.3%.

With `COc1ccc(S(=O)(=O)N2CCN(C(C)C(=O)Nc3ccc(C(C)C)cc3)CC2)cc1` (stereo not given), the inhibition was -0.89%.

In the case of `S=C(NN=Cc1ccccn1)Nc1ccccn1`, the inhibition was 14.3%.

As to `CSc1nsc(SC)c1NC(=O)OC1CCCCC1`, the inhibition was -17.6%.

With `N#Cc1c(-c2ccccc2)nc(SCc2cccc(C(F)(F)F)c2)[nH]c1=O`, the inhibition is 30.9%.

Take `COc1cc(NS(=O)(=O)c2ccc3ccccc3c2)c2ncccc2c1`: the inhibition is 31.6%.

Regarding `CSc1ncccc1C(=O)Nc1nc2ccc(F)cc2s1`, the inhibition was 25.2%.

For `c1ccc(C(=NNc2nc3ccccc3s2)c2ccccn2)cc1`, the inhibition is 11.6%.

As for `CC(=O)c1c(C)[nH]c(C(=O)COC(=O)c2cccc(S(=O)(=O)N(C)c3ccccc3)c2)c1C`, the inhibition was 73.4% (active).

Turning to `Cc1csc(NC(=S)Nc2cccc(Cl)c2)n1`, the inhibition is -129%.

In the case of `Cc1cccc(N2CCN(C(=O)c3cccc(S(=O)(=O)N4CCc5ccccc5C4)c3)CC2C)c1` (stereo not given), the inhibition was 49%.

Consider `O=C(Nc1nnc(-c2ccccc2)o1)c1cc(-c2cccs2)nc2ccccc12`, for which the inhibition was 12.6%.

With `Cc1nc2c(OCc3cccc(Cl)c3)cccn2c1N(C)CC1CC1`, the inhibition was 19.3%.

As to `COC(=O)c1ccc(NC(=O)c2ccccc2NS(=O)(=O)c2ccccc2)cc1`, the inhibition is 57.7%.

For the compound `CCOC(=O)CC1(NC(=O)c2cc(COc3cncc(Cl)c3)on2)CCCCC1`, the inhibition is 44.2%.

Turning to `O=C(NC1=CC(=O)c2ccccc2C1=O)c1ccccc1`, the inhibition was 17.1%.
